# Laboratory results reported in PubChem BioAssay.
# The source made the active and inactive calls.
# Tests used:
# [1] = test system: PRMT1 (protein arginine N-methyltransferase 1); experiment: small molecules binding arginine methyltransferase PRMT1 – biochemical, small-molecule microarray, 635 nm fluorescence, primary screen (AID 1088); conditions: higher = more signal;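 note: binding of Prmt1 protein to compounds spotted on small-molecule microarray slides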
# [2] = growth effects on S. cerevisiae YJM789 – YJM789 clinical isolate, OD600, 24 h, basal, primary screen (AID 1089); conditions: higher = more signal, called active from +8 up or from −8 down;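 note: growth of clinical yeast isolate S. cerevisiae YJM 789 seeded 1000 cells per well; test concentration not given here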
# [3] = S. pombe growth modifiers, basal conditions – strain 972, OD600, 24 h, no modulator, primary screen (AID 1090);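 note: basal condition with compound alone and no growth modifier present; test concentration not given here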; conditions: S. pombe 972 growth, higher = more signal, called active from +8 up or from −8 down
# [4] = budding yeast growth modifiers under rapamycin – strain BY4716, OD600, 96 h, primary screen (AID 1091); note: test concentration not given here; conditions: S. cerevisiae BY4716 + rapamycin, higher = more signal, called active from +8 up or from −8 down
# [5] = molecular target: Torsin-1A-interacting protein 2 (Homo sapiens) (UniProt Q8NFQ8); experiment: small molecules binding lysate-expressed LULL1 – cell lysate, human LULL1 lysate, 635/667 nm fluorescence, primary screen (AID 1092); conditions: small-molecule microarray, hLULL1 lysate binding, 635 nm fluorescence; higher = more signal;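 note: probe is lysate of COS7 cells overexpressing human LULL1; score merges per-feature 667 nm fluorescence with signal-to-noise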
# [6] = optical density change of DRC41 E. coli – strain DRC41, OD650, 24 h, E. coli filamentation project, primary screen (AID 1093);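 note: MC1000 strain lacking acrAB efflux and sulA so SOS filamentation is blocked; test concentration not given here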; conditions: E. coli DRC41 growth, higher = more signal, called active from +8 up or from −8 down
# [7] = probe aLefty2 binding to arrayed compounds – biochemical, biotinylated probe, 635/667 nm fluorescence, primary screen (AID 1094); conditions: small-molecule microarray, higher = more signal;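 note: score merges spot fluorescence near 667 nm with spot signal-to-noise ratio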
# [8] = test system: Noggin (protein binding on small-molecule microarray); experiment: small molecules binding Noggin protein – biochemical, 635/667 nm fluorescence, primary screen (AID 1095); conditions: 635 nm fluorescence, higher = more signal;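 note: score merges 667 nm feature fluorescence with signal to noise over triplicate slides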
# [9] = molecular target: Neurogenic locus notch homolog protein 3 (Homo sapiens) (UniProt Q9UM47); experiment: small molecules binding NOTCH3 protein – biochemical, 635/667 nm fluorescence, primary screen (AID 1096); conditions: small-molecule microarray, 635 nm fluorescence, higher = more signal
# [10] = probe aEGFR binding to arrayed compounds – biochemical, biotinylated probe, 635/667 nm fluorescence, primary screen (AID 1097); conditions: small-molecule microarray, higher = more signal;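 note: probe is a biotinylated anti-EGFR antibody binding compounds printed on slides; score combines fluorescence near 667 nm and signal to noise of each spot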
# [11] = test system: Plasmodium falciparum Sir2 (PF13_0152, Sir2A); experiment: Plasmodium falciparum Sir2A binding compounds – biochemical, small-molecule microarray, 635 nm fluorescence, primary screen (AID 1098); conditions: fluorescence 635 nm, higher = more signal;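 note: score merges spot fluorescence intensity with its signal-to-noise ratio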
# [12] = probe aDKK1 binding to arrayed compounds – biochemical, biotinylated probe, 635/667 nm fluorescence, primary screen (AID 1099); conditions: small-molecule microarray, higher = more signal;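 note: score merges 667nm spot fluorescence with signal to noise across triplicate slides; reference of the scale not given here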
# [13] = probe aCHRDL2 binding to arrayed compounds – biochemical, biotinylated probe, 635/667 nm fluorescence, primary screen (AID 1100); conditions: small-molecule microarray, higher = more signal
# [14] = change in splice reporter luminescence, either direction, cell-based, HEK293, spliceosome inhibition project, primary screen (AID 1101); conditions: HEK293 splicing luciferase reporter, 24 h, higher = more signal, called active from +8 up or from −8 down;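 note: HEK293 cells carrying a splicing-competent luciferase reporter gene; test concentration not given here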
# [15] = molecular target: Fibroblast growth factor 10 (Homo sapiens) (UniProt O15520); experiment: compounds binding fibroblast growth factor 10 – biochemical, small-molecule microarray, 635 nm fluorescence, primary screen (AID 1102); conditions: FGF10 binding, fluorescence 635 nm, higher = more signal
# [16] = test system: glycogen synthase kinase-3 (GSK3A per assay name; protocol says GSK3B); experiment: compounds binding glycogen synthase kinase-3 – biochemical, small-molecule microarray, 635 nm fluorescence, GSK3A, primary screen (AID 1103); conditions: fluorescence 635 nm, higher = more signal; note: the record names both GSK3A and GSK3B
# [17] = molecular target: Epidermal growth factor receptor (Homo sapiens) (UniProt P00533); experiment: compounds binding epidermal growth factor receptor – biochemical, small-molecule microarray, 635 nm fluorescence, primary screen (AID 1104); conditions: EGFR binding, higher = more signal;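 note: score merges 667 nm emission intensity with spot signal to noise over triplicate slides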
# [18] = molecular target: Follistatin-related protein 3 (Homo sapiens) (UniProt O95633); experiment: compounds binding follistatin-related protein 3 – biochemical, small-molecule microarray, 635 nm fluorescence, primary screen (AID 1105); conditions: FSTL3 binding, higher = more signal;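 note: score merges emission near 667 nm and signal to noise per printed spot across three slides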
# [19] = molecular target: Dickkopf-related protein 1 (Homo sapiens) (UniProt O94907); experiment: small molecules binding DKK1 protein – biochemical, small-molecule microarray, 635 nm fluorescence scan, primary screen (AID 1106); conditions: higher = more signal;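 note: score merges emission near 667 nm with signal to noise over three replicate slides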
# [20] = test system: Inhibin beta A chain (activin A); experiment: small molecules binding activin A – biochemical, small-molecule microarray, 635 nm fluorescence scan, primary screen (AID 1107); conditions: INHBA, higher = more signal;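 note: mouse activin A protein probed at 4.33 µg/mL on printed slides; score merges bound-protein fluorescence near 667 nm with spot signal-to-noise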
# Chain of Torsin-1A-interacting protein 2 (Homo sapiens) (Q8NFQ8 whole entry, looked up): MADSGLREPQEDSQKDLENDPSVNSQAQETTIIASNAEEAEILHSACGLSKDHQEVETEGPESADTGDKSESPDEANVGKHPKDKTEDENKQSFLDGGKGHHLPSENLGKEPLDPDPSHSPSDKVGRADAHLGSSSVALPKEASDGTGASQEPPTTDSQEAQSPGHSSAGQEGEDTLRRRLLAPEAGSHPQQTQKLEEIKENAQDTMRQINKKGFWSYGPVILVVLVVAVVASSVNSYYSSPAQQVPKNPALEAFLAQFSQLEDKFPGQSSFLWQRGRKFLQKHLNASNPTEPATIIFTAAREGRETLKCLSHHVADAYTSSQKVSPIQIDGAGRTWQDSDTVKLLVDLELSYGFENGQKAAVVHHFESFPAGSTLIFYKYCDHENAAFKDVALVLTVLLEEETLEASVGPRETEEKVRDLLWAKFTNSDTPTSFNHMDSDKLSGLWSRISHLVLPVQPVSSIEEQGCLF
# Chain of Fibroblast growth factor 10 (Homo sapiens) (O15520 whole entry, looked up): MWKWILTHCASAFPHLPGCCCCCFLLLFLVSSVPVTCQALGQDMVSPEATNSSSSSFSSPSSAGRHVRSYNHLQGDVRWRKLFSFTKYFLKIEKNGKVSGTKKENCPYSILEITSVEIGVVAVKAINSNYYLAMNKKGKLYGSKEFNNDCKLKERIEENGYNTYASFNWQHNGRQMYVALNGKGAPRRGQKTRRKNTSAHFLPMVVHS
# Chain of Dickkopf-related protein 1 (Homo sapiens) (O94907 whole entry, looked up): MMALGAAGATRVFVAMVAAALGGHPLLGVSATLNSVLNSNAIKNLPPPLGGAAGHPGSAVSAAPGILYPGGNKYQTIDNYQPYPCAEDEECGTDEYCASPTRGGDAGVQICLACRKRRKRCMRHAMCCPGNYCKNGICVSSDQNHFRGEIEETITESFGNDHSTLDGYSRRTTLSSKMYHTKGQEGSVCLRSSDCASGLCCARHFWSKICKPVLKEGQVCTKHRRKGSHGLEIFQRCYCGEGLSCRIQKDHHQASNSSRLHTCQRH
# Chain of Follistatin-related protein 3 (Homo sapiens) (O95633 whole entry, looked up): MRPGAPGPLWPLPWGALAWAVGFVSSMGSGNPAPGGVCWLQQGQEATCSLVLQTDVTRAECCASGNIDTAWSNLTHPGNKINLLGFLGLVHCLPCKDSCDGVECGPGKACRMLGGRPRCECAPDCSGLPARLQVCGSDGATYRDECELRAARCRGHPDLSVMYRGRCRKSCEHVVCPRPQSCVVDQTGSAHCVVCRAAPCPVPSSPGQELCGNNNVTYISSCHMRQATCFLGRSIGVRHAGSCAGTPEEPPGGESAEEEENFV
# Chain of Neurogenic locus notch homolog protein 3 (Homo sapiens) (Q9UM47 whole entry, looked up): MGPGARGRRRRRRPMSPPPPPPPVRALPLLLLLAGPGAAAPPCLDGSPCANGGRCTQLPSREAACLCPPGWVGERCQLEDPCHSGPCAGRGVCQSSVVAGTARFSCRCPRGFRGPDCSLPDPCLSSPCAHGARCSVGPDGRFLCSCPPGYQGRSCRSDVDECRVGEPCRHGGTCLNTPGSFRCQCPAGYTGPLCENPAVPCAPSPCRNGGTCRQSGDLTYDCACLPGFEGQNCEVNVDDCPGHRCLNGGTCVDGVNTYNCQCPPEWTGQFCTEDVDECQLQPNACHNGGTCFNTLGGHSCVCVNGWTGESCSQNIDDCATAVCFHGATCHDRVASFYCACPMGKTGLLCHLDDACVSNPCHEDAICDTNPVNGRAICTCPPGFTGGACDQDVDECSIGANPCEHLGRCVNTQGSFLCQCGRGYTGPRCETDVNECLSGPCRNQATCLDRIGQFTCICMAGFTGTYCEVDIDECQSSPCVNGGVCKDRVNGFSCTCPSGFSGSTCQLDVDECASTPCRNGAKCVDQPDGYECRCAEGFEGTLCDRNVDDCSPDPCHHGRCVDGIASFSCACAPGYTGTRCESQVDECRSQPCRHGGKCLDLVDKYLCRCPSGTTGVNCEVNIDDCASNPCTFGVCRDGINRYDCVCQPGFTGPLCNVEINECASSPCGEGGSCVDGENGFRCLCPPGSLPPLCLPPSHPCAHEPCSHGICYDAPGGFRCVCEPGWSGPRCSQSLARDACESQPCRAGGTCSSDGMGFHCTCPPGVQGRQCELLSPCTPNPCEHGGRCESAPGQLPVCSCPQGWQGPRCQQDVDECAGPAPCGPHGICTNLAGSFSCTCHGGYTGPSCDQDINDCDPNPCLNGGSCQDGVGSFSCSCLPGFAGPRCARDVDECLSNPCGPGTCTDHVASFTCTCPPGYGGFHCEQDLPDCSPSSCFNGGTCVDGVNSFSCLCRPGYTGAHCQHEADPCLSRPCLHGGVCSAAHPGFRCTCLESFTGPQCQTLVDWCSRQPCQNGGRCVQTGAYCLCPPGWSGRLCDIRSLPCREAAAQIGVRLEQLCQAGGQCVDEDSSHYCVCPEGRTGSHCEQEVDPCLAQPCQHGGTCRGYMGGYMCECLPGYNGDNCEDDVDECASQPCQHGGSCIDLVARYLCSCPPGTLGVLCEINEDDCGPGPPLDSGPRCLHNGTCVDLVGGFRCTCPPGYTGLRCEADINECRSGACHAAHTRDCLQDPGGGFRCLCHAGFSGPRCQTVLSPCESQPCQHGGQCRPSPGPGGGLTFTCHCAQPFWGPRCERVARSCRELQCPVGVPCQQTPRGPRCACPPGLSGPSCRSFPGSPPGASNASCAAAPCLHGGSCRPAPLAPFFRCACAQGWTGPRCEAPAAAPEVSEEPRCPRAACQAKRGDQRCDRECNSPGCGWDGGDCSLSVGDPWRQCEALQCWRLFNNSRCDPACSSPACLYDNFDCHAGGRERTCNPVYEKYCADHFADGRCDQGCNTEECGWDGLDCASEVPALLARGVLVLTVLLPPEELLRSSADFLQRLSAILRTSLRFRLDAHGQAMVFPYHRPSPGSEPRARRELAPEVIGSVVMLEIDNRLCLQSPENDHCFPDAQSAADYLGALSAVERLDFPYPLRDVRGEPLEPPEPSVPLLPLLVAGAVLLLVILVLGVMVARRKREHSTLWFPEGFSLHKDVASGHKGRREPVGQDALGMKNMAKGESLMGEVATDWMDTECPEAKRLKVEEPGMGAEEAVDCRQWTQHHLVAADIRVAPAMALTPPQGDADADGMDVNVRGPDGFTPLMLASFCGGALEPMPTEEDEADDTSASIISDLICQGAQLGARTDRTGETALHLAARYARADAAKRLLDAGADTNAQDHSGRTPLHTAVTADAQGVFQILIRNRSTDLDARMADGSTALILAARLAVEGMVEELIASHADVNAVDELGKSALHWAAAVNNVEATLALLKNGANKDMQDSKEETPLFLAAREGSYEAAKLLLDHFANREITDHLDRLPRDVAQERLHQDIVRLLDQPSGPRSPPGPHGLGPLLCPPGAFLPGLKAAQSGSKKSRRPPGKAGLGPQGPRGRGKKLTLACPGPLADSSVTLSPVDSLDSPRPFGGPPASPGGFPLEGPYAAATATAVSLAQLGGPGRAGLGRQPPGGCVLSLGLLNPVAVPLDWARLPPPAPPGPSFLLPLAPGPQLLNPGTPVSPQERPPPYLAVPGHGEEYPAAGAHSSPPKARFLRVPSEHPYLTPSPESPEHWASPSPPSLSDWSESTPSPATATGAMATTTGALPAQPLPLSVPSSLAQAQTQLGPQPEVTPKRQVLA
# Chain of Epidermal growth factor receptor (Homo sapiens) (P00533 whole entry, looked up): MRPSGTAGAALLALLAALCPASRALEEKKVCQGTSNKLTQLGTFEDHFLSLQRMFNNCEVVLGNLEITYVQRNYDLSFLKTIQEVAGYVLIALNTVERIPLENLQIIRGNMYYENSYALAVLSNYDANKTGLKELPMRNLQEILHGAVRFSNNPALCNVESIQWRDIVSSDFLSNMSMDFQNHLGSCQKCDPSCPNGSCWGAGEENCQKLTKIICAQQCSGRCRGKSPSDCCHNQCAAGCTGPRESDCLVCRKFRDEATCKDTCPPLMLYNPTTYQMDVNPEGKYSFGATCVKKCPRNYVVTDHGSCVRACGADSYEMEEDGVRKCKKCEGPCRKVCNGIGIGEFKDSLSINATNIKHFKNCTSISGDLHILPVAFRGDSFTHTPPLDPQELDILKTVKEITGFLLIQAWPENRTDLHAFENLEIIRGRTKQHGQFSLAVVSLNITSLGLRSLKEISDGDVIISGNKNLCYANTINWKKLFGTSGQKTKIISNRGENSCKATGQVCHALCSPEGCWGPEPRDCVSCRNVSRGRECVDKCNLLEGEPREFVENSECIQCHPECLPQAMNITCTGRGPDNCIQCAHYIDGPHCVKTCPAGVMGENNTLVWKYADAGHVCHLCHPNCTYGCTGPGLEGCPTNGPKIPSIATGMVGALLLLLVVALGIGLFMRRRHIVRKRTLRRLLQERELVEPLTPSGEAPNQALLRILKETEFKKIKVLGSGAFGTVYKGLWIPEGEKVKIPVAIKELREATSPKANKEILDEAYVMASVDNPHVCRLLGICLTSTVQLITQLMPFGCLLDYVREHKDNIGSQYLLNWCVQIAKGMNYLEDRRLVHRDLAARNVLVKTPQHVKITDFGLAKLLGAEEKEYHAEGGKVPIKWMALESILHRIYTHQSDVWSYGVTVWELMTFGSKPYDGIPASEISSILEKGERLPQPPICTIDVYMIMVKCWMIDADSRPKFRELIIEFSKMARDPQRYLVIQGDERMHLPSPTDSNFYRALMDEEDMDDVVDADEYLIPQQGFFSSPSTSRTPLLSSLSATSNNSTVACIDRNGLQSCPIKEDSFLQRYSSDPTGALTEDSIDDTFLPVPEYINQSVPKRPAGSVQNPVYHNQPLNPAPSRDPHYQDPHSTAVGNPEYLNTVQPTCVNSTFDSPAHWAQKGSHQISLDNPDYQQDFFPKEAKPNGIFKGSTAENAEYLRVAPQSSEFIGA
Compound,composite z-score [1],z-score [2],z-score [3],z-score [4],composite z-score [5],z-score [6],composite z-score [7],composite z-score [8],composite z-score [9],composite z-score [10],composite z-score [11],composite z-score [12],composite z-score [13],z-score [14],composite z-score [15],composite z-score [16],composite z-score [17],composite z-score [18],composite z-score [19],composite z-score [20]
O=C1C2C=CC(C(O)c3ccco3)N(Nc3ccccc3F)C2C(=O)N1c1ccccc1 (stereo not given),-0.281,0.252 (inactive),0.512 (inactive),-0.119 (inactive),2.46,-1.47 (inactive),0.0686,-0.221,0.569,-0.0435,0.926,0.497,1.01,0.901 (inactive),0.285,0.179,-0.14,0.338,0.326,0.75
CCCCCN1CC=CC23O[C@@H]4C=CCCOC(=O)C4[C@H]2C(=O)N(CCCCCCO)[C@@H]3C1=O (stereo not given in full),0.812,-0.0966 (inactive),-0.0045 (inactive),-0.0168 (inactive),3.49,0.313 (inactive),-0.423,-0.362,-0.135,-0.282,0.788,-0.467,-0.272,2.61 (inactive),0.0027,-0.284,-0.547,-1.01,-0.69,-0.206
[N-]=[N+]=Nc1ccccc1C[C@@]1(C(N)=O)N=C(c2ccc(OCCCO)cc2)O[C@@H]1c1ccccc1N=[N+]=[N-],0.319,-0.974 (inactive),-1.01 (inactive),-0.933 (inactive),2.05,0.905 (inactive),0.281,-0.467,0.0955,0.639,0.749,1.14,0.974,-1.36 (inactive),-0.24,0.385,0.181,-0.199,-0.459,1.46
O=C1OCCC=C[C@H]2OC34C=CCN(c5ccc6ccccc6c5)C(=O)[C@H]3N(CCCO)C(=O)[C@@H]4C12 (stereo not given in full),-1.63,0.312 (inactive),-0.951 (inactive),0.345 (inactive),-0.939,0.843 (inactive),-0.222,-2.16,-1.19,-0.295,0.933,-0.258,0.637,-1 (inactive),-1.62,-2.21,-1.93,-1.94,-1.8,-2.42
Cc1ccc(S[C@]2(C(=O)O)CC(=O)N(C3CCCCC3)[C@@H]2c2ccc(CO)cc2I)cc1,1.5,-0.693 (inactive),-0.472 (inactive),0.253 (inactive),3.35,0.843 (inactive),0.274,-0.0104,0.754,-0.0369,1.48,0.431,0.903,-0.443 (inactive),1.27,0.797,-0.131,1.04,-0.231,1.06
CCCCC(O)C1C=CC2C(=O)N(C)C(=O)C2N1N(c1ccccc1)c1ccccc1 (stereo not given),1.56,-0.0289 (inactive),0.483 (inactive),0.251 (inactive),3.1,-1.8 (inactive),-0.0441,-0.0371,1.1,0.111,1.5,0.866,1.31,1.44 (inactive),0.42,1.02,0.0978,0.424,-0.73,1.18
Cc1ccc(NN2C(C(O)c3c(F)cccc3Cl)C=CC3C(=O)N(C4CCCCC4)C(=O)C32)cc1 (stereo not given),1.43,-0.58 (inactive),-0.362 (inactive),-0.262 (inactive),3.02,-0.0346 (inactive),0.184,-0.203,1.05,0.0708,0.338,0.827,1.07,-1.19 (inactive),0.425,1.3,-0.184,0.716,-0.258,1.32
COC(=O)c1c(CC[C@@H](CO)NC(=O)N[C@@H](C)Cn2cc(-c3ccccn3)nn2)oc(C(C)=O)c1C(=O)OC,1.39,-0.441 (inactive),-0.705 (inactive),0.198 (inactive),1.42,-0.608 (inactive),-0.115,1.43,0.794,-0.164,1.09,-0.18,-0.495,-1.89 (inactive),0.563,0.0696,-0.344,0.454,0.28,0.284
CC(=O)N1CC2(CC2)CC1c1ccccc1 (stereo not given),0.594,-0.999 (inactive),0.661 (inactive),0.218 (inactive),1.19,0.0425 (inactive),0.0423,0.423,0.251,0.0986,-0.295,0.234,-0.0067,0.665 (inactive),0.281,0.152,0.461,-0.154,-0.0538,0.791
CCOC(=O)C1=C[C@@H](c2ccccc2)N(S(=O)(=O)c2ccc(C)cc2)[C@H]1c1ccc(OC)cc1,1.24,-1.13 (inactive),1.29 (inactive),0.698 (inactive),2.71,-0.685 (inactive),0.338,0.221,1.14,0.756,0.979,1.16,1.05,-0.71 (inactive),0.957,0.938,0.561,0.652,0.0786,1.25
C#CCN(Cc1ccccc1Br)[C@H](/C=C/c1ccccc1)[C@@H](O)Cc1ccccc1,-0.384,0.737 (inactive),-12.7 (active),1.38 (inactive),0.98,1.44 (inactive),0.195,-1.24,-0.623,-0.397,-0.699,0.12,0.857,-1.51 (inactive),-0.636,-0.705,-1.45,-1.21,-1.42,1.35
COc1ccc(CCNC(=O)[C@@]2(Cc3ccccc3I)c3ccccc3C(=O)N(C3CCCCC3)[C@H]2c2ccc(CO)cc2)cc1,1.36,-2.01 (inactive),-1.81 (inactive),-0.742 (inactive),2.3,-1.41 (inactive),-0.0176,-0.275,0.566,-0.115,1.41,0.0563,0.58,-1.17 (inactive),-0.277,0.302,-0.354,0.123,-0.41,0.272
CC(c1ccccc1)C(O)C1C=CC2C(=O)N(C)C(=O)C2N1Nc1ccccc1 (stereo not given),1.33,0.188 (inactive),0.669 (inactive),0.419 (inactive),2.99,-0.689 (inactive),0.445,-0.194,1.14,0.0849,1.25,1.04,1.2,1.31 (inactive),0.663,0.515,0.0188,0.359,-0.452,0.965
CCOC(=O)C[C@H]1[C@H](OC(=O)c2cc3ccccc3oc2=O)[C@@H](NC(=O)CC(C)C)c2cc(OCCCO)ccc2N1C(=O)c1ccc2ccccc2n1,1.04,0.475 (inactive),0.376 (inactive),0.665 (inactive),1.09,-0.588 (inactive),-0.0916,0.746,0.982,0.326,0.342,-0.12,-0.53,0.0136 (inactive),1.32,0.998,0.548,1.14,0.409,0.413
CCOc1cc(C(O)C2C=CC3C(=O)NC(=O)C3N2Nc2ccc(Cl)cc2Cl)ccc1O (stereo not given),-1.54,-1.36 (inactive),-1.29 (inactive),0.339 (inactive),0.0486,-0.847 (inactive),0.0717,-0.26,-1.31,-0.16,-0.402,0.737,0.942,1.22 (inactive),-0.251,-0.848,-0.238,-0.859,-0.765,1.37
CCOC(=O)C[C@H]1[C@H](OC(=O)c2ccc(C(=O)c3ccccc3)cc2)[C@@H](NC(=O)c2ccc(-c3ccccc3)cc2)c2cc(OCCCO)ccc2N1C(=O)Cc1ccc(OC)cc1,0.845,0.233 (inactive),0.838 (inactive),0.876 (inactive),0.861,0.24 (inactive),0.259,0.601,0.378,-0.0302,0.0732,0.223,0.777,-0.213 (inactive),0.0382,0.0652,-0.274,0.0472,-0.537,0.783
COC(=O)[C@@]1(Cc2ccc(OC)cc2)[C@H]2c3cc(C(=O)N4CCCC4)n(CCc4c[nH]c5ccc(OC)cc45)c3C[C@H]2CN1C(=O)c1ccccc1,0.0079,0.425 (inactive),1.84 (inactive),4.15 (inactive),3.03,-0.669 (inactive),0.722,-0.0307,1.02,0.318,0.789,1.5,1.55,-1.21 (inactive),0.591,1.14,-0.0086,1.19,-0.299,0.877
CCCCN1CC=CC23O[C@@H]4/C=C\CCC(C)OC(=O)C4[C@H]2C(=O)N(CCCO)[C@@H]3C1=O (stereo not given in full),-0.298,0.757 (inactive),0.772 (inactive),0.528 (inactive),0.879,0.755 (inactive),-0.186,-0.908,-0.166,-0.217,1.16,-0.235,0.662,0.239 (inactive),-1.13,-0.496,-0.983,-1.04,-1.37,-0.372
O=C1OCCC/C=C\[C@H]2OC34C=CCN(c5ccc6ccccc6c5)C(=O)[C@H]3N(CCO)C(=O)[C@@H]4C12 (stereo not given in full),-0.352,0.0709 (inactive),-0.224 (inactive),0.341 (inactive),0.25,0.491 (inactive),-0.14,-1.79,-0.858,-0.335,1.32,-0.416,0.256,-1.07 (inactive),-0.654,-0.785,-1.83,-1.59,-1.09,0.0621
COC(=O)C/C=C/C[C@]1(O)C(=O)N(C)c2ccccc21,0.756,-1.73 (inactive),-1.35 (inactive),-1.02 (inactive),0.423,1.48 (inactive),-0.186,0.739,0.434,-0.0805,-0.262,-0.299,-0.802,-1.38 (inactive),0.791,0.605,0.784,0.616,0.949,0.587
